1 compound from ChEMBL document CHEMBL1961873, “Compounds: GSK PKIS; Assays: Nanosyn kinase panel” (2012) can be followed below.

The target in assay [1] is Sphingosine kinase 1 (Homo sapiens) (UniProt Q9NYA1). The settings on record: at 1 µM.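 Further: mean SPHK1 inhibition value reported from the GSK PKIS kinase panel screen.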
The target in assay [2] is T1, Sphingosine kinase 2 (Homo sapiens) (UniProt Q9NRA0).
T1 sequence (whole entry): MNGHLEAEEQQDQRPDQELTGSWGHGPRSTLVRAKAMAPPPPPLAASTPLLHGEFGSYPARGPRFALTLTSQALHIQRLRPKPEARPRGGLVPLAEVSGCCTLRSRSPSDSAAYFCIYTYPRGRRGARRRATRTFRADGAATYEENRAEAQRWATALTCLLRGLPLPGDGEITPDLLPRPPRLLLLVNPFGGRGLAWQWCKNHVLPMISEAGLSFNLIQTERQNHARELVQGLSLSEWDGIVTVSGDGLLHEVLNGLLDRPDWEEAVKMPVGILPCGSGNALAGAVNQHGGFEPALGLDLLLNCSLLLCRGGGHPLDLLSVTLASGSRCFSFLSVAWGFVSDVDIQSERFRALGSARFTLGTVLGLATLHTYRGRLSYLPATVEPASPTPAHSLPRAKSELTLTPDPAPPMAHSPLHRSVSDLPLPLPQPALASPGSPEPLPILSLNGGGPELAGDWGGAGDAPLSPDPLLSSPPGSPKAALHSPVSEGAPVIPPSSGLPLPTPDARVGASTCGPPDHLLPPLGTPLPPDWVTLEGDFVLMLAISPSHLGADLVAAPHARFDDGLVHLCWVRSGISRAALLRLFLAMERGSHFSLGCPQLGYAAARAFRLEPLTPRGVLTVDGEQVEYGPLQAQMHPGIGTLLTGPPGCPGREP
The settings on record: at 0.1 µM.

Assay [3] deals with T1, Sphingosine kinase 2 (Homo sapiens). The settings on record: at 1 µM.
Assay [4] addresses Casein kinase II subunit alpha (Homo sapiens) (UniProt P68400). The conditions noted are these: at 0.1 µM.
For assay [5] the target is unchanged. The settings on record: at 1 µM.
For assay [6], the target named is T2, Inhibitor of nuclear factor kappa-B kinase subunit alpha (Homo sapiens) (UniProt O15111).
T2 sequence (whole entry): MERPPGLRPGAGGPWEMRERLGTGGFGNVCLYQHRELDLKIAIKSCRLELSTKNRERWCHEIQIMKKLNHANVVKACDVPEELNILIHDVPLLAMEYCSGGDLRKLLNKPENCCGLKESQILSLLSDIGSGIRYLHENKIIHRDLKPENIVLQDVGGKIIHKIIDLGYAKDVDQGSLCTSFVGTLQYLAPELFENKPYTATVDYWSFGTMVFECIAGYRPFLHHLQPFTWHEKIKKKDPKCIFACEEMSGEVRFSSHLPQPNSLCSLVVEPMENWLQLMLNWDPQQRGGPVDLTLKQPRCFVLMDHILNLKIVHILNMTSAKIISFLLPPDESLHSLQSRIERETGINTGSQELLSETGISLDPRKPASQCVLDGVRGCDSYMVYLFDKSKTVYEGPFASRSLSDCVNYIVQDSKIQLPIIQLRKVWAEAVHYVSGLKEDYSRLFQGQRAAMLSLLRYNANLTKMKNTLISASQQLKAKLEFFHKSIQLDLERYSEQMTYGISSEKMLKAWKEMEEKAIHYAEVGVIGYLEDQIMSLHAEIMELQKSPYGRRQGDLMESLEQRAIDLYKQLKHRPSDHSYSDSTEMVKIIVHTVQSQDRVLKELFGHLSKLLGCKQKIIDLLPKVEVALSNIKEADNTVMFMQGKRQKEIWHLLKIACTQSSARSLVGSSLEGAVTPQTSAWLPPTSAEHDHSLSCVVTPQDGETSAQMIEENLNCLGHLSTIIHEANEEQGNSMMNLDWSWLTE
The settings on record: at 0.1 µM.

The target in assay [7] is T2, Inhibitor of nuclear factor kappa-B kinase subunit alpha (Homo sapiens). The conditions noted are these: at 1 µM.
Assay [8] deals with T3, Inhibitor of nuclear factor kappa-B kinase subunit beta (Homo sapiens) (UniProt O14920).
T3 sequence (whole entry): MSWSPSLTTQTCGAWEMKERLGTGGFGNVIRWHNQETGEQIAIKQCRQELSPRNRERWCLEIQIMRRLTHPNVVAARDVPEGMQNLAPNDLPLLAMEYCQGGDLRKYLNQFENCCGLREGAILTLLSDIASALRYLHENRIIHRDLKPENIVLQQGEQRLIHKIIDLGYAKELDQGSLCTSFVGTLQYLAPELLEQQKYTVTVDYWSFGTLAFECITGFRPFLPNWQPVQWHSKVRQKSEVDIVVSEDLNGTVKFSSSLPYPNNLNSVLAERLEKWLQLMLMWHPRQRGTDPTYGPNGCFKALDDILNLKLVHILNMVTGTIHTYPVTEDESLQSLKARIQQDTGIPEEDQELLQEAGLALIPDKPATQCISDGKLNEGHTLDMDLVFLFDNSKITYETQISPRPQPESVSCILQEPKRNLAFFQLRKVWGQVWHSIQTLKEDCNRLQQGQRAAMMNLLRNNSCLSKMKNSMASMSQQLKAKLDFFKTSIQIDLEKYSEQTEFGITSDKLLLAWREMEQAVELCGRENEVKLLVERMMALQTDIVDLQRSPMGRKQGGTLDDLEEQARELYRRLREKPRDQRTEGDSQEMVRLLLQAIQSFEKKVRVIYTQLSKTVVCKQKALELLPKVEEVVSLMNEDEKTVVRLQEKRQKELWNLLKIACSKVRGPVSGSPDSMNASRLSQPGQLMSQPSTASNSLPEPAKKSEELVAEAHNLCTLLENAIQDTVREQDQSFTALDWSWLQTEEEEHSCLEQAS
The conditions noted are these: at 0.1 µM.

Assay [9] has as its target T3, Inhibitor of nuclear factor kappa-B kinase subunit beta (Homo sapiens). The conditions noted are these: at 1 µM.
The target in assay [10] is T4, Inhibitor of nuclear factor kappa-B kinase subunit epsilon (Homo sapiens) (UniProt Q14164).
T4 sequence (whole entry): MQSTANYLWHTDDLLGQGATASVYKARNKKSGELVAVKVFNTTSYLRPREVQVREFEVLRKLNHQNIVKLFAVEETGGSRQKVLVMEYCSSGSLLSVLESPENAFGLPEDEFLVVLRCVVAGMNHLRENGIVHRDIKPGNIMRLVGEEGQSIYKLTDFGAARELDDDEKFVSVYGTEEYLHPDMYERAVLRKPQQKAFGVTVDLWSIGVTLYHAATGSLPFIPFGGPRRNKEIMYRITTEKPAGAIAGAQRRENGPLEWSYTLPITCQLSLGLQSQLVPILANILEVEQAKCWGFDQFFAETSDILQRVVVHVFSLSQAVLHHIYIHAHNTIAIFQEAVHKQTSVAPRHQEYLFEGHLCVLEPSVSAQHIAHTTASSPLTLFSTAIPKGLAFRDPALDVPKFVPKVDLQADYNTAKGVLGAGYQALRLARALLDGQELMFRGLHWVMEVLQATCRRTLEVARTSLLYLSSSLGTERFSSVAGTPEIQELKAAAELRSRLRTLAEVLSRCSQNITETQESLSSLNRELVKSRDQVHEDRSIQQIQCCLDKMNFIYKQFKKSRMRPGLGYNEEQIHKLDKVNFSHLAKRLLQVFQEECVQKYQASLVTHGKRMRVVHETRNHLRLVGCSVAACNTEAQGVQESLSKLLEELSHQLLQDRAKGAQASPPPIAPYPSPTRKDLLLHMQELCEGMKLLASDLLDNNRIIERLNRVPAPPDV
The conditions noted are these: at 0.1 µM.

The target in assay [11] is T4, Inhibitor of nuclear factor kappa-B kinase subunit epsilon (Homo sapiens). The conditions noted are these: at 1 µM.
The target in assay [12] is T5, Serine/threonine-protein kinase Nek1 (Homo sapiens) (UniProt Q96PY6).
T5 sequence (whole entry): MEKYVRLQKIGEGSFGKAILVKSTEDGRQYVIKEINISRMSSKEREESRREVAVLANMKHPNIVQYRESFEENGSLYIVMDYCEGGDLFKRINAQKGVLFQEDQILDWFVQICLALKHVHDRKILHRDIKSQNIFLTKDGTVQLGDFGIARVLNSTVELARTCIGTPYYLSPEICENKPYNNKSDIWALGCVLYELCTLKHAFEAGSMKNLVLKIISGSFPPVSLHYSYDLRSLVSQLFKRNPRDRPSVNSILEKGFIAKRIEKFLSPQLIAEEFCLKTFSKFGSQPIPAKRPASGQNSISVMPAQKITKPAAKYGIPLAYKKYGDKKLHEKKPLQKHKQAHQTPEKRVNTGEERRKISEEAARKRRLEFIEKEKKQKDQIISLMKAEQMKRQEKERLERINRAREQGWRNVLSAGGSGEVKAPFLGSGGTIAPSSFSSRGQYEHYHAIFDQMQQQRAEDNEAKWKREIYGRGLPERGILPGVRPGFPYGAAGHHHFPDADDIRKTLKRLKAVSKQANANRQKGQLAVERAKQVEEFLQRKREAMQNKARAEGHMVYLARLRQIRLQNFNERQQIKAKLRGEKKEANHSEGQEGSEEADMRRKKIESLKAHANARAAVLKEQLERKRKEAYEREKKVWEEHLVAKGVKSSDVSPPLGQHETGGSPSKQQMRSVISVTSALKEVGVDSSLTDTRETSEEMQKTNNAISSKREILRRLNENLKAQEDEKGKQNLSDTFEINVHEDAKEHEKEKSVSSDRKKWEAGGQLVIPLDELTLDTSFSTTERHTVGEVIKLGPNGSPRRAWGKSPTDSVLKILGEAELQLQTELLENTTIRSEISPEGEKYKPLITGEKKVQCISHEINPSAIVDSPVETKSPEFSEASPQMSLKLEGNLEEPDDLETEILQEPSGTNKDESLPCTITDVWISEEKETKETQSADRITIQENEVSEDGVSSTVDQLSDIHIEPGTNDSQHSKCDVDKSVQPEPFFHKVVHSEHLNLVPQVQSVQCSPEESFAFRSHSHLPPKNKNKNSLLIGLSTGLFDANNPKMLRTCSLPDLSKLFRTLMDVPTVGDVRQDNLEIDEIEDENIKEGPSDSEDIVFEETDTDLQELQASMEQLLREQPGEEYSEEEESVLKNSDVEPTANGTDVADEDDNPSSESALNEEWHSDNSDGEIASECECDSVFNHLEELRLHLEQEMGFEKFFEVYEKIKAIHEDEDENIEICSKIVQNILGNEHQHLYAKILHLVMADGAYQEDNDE
The settings on record: at 0.1 µM.

For assay [13], the target named is T5, Serine/threonine-protein kinase Nek1 (Homo sapiens). The conditions noted are these: at 1 µM.
Assay [14] deals with T6, Serine/threonine-protein kinase Nek2 (Homo sapiens) (UniProt P51955).
T6 sequence (whole entry): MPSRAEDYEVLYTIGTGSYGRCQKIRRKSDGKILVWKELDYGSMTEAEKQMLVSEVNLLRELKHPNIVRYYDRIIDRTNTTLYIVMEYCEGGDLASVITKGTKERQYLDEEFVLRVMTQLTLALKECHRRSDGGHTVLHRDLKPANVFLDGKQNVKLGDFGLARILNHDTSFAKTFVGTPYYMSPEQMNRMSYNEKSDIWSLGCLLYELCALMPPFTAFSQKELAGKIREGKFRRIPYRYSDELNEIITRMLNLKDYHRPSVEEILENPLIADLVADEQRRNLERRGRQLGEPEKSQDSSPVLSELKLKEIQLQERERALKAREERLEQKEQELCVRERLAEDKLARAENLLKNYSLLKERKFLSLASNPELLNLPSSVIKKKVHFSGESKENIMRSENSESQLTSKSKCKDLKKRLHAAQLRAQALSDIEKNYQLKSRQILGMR
The settings on record: at 0.1 µM.

The target of assay [15] is T6, Serine/threonine-protein kinase Nek2 (Homo sapiens). The settings on record: at 1 µM.
In assay [16] the target is Serine/threonine-protein kinase Nek6 (Homo sapiens) (UniProt Q9HC98). The conditions noted are these: at 0.1 µM.
Assay [17] has the same target. The settings on record: at 1 µM.
For assay [18], the target named is Serine/threonine-protein kinase Nek7 (Homo sapiens) (UniProt Q8TDX7). The conditions noted are these: at 0.1 µM.
The target is the same in assay [19]. The settings on record: at 1 µM.
The target in assay [20] is T7, Serine/threonine-protein kinase Nek9 (Homo sapiens) (UniProt Q8TD19).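 Further: reported value is the mean percent inhibition of NEK9.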
T7 sequence (whole entry): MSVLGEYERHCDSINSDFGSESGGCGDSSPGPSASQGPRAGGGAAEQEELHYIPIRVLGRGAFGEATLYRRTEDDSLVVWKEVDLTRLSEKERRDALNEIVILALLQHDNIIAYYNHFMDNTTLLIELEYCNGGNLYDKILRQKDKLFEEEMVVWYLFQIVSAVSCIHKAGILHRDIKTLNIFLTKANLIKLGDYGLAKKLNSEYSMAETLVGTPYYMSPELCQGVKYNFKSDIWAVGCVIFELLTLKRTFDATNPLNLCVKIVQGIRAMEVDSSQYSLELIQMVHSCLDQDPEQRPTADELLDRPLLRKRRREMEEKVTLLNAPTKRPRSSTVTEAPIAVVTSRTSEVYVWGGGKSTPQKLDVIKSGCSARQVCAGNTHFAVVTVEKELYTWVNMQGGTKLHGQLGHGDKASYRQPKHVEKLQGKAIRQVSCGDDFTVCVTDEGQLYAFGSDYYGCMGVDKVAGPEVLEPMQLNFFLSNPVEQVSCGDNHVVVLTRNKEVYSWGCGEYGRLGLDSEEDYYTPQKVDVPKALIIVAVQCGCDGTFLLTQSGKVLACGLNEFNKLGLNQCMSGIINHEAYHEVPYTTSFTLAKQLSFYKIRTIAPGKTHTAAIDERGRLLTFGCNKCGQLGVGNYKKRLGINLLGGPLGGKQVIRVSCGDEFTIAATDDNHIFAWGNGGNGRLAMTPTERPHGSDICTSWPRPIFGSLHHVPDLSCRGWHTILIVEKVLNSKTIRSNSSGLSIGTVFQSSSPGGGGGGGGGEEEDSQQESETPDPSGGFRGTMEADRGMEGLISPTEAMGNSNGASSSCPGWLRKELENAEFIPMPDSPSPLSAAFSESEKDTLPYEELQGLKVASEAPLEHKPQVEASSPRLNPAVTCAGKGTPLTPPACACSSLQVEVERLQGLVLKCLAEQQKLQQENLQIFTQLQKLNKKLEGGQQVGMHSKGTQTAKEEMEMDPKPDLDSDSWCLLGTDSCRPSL
The conditions noted are these: at 0.1 µM.

Structures are written as SMILES.

Casein kinase II subunit alpha (Homo sapiens), sequence (P68400 whole entry, looked up): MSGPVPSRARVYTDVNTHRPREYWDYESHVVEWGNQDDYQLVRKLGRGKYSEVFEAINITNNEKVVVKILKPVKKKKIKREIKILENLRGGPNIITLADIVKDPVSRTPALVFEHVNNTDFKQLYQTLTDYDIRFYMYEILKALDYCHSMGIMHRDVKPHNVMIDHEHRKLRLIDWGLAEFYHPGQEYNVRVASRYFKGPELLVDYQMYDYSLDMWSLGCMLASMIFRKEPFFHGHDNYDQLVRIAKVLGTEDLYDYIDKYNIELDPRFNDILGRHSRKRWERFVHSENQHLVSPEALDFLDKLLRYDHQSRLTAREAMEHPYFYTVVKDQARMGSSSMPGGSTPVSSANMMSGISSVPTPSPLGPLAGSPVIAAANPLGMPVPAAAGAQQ
Serine/threonine-protein kinase Nek7 (Homo sapiens), sequence (Q8TDX7 whole entry, looked up): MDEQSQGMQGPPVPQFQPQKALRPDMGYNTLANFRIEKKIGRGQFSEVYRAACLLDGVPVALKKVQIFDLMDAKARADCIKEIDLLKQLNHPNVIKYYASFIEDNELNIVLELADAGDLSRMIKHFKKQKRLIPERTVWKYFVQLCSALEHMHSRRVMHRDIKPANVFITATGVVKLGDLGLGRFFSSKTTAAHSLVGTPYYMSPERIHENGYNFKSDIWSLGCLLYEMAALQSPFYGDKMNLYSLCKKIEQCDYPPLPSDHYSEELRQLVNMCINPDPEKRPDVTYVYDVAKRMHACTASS
Serine/threonine-protein kinase Nek6 (Homo sapiens), sequence (Q9HC98 whole entry): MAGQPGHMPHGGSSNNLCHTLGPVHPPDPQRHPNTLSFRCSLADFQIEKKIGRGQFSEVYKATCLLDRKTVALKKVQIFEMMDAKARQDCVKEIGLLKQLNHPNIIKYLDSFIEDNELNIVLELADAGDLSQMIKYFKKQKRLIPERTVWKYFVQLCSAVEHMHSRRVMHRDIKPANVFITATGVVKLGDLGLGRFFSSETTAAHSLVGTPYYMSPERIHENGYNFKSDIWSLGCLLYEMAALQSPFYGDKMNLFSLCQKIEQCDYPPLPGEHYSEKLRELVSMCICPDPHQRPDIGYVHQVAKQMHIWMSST
Sphingosine kinase 1 (Homo sapiens), sequence (Q9NYA1 whole entry): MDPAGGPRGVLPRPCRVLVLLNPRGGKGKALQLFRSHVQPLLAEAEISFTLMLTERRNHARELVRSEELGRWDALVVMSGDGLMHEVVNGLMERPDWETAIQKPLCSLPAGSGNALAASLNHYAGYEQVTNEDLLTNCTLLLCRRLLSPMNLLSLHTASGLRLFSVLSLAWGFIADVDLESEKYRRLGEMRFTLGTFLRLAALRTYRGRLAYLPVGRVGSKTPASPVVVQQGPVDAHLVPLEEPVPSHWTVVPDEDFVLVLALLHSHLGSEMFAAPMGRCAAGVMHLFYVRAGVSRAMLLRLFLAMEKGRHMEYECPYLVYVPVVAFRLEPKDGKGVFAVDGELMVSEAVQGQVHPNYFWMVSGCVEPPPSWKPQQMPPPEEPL

A word on the inhibition: it is the relative decrease from the control value, in per cent. For `CC1(C)CC(n2cnc(-c3ccc(F)cc3)c2-c2ccnc(N)n2)CC(C)(C)N1`, the inhibition in [1] was 10.6%; in [2], 3.82%; in [3], -2.43%; in assay [4], 1.44%; in assay [5], 7.38%; in [6], 1.15%. In addition, the inhibition in assay [7] is 1.35%; in [8], -0.17%; in [9], -1.15%; in assay [10] it was 0.1%; in assay [11], 0.72%; in assay [12], 0.9%. For the same compound, the inhibition in [13] was determined as 0.83%; in assay [14] it was 1.02%; in [15] it was 2.07%; in assay [16], 1.95%; in assay [17], 0.37%; in [18], 3.74%. Also, the inhibition in [19] was found to be 1.39%; in [20], 5.35%.
